A selection: hits, their analogues and other compounds. The true share with any hit is near 1.4%.
MCL1-BIM inh – disrupts human MCL1 binding to BIM-BH3 peptide | Q07820 | GST-MCL1 / FITC-Bim-BH3 fluorescence polarization | inhibition, % at 10.9 µM | 0.68% of 320,000 active | AID 2057;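 active means inhibition above the mean inhibition of all tested compounds plus 3 SD, set per campaign, cut at about 40% in these data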;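 further: 0% = DMSO wells and 100% = unlabeled Bim-BH3 peptide control; higher means more loss of mP so more displacement of Bim peptide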
MEX-5 binding – C. elegans MEX-5 TCR-2 RNA binding activity; MEX-5/FITC-TCR2 RNA binding, fluorescence polarization; hits give low values; activity score (negative = inhibition of binding), % at 10 µM; 0.38% of 300,000 active;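 active means inhibition past about -25% in most replicates, and total fluorescence under double the plate's negative control median, limit read from the data; inconclusive means replicates evenly split on the limit, or fluorescence at least double controls; inactive means too little inhibition in most replicates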;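 further: 0% = DMSO and -100% = 5 µM competing unlabeled TCR2 RNA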
Bcl-xL primary – Bcl-xL (human) inhibition; GST-Bcl-xL / FITC-Bim BH3 peptide fluorescence polarization; inhibition, % at 10.9 µM; 0.7% of 320,000 active;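 active means inhibition above the mean of all tested compounds plus 3 SD, cutoff set per campaign, cut at about 30% in these data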;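 further: 0% = DMSO wells and 100% = unlabeled Bim-BH3 peptide competitor; inhibitors lower millipolarization by displacing the labeled peptide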
E coli Lon inh – inhibitors of E. coli Lon protease; P0A9M0; purified E. coli Lon protease, fluorescence polarization; inhibition, % at 7.94 µM; 0.42% of 360,000 active; in the data active means inhibition above about 13%, passing the limit was not always enough;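 further: 0% = enzyme with probe and DMSO and 100% = no enzyme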
Target sequence (P0A9M0 whole entry, looked up): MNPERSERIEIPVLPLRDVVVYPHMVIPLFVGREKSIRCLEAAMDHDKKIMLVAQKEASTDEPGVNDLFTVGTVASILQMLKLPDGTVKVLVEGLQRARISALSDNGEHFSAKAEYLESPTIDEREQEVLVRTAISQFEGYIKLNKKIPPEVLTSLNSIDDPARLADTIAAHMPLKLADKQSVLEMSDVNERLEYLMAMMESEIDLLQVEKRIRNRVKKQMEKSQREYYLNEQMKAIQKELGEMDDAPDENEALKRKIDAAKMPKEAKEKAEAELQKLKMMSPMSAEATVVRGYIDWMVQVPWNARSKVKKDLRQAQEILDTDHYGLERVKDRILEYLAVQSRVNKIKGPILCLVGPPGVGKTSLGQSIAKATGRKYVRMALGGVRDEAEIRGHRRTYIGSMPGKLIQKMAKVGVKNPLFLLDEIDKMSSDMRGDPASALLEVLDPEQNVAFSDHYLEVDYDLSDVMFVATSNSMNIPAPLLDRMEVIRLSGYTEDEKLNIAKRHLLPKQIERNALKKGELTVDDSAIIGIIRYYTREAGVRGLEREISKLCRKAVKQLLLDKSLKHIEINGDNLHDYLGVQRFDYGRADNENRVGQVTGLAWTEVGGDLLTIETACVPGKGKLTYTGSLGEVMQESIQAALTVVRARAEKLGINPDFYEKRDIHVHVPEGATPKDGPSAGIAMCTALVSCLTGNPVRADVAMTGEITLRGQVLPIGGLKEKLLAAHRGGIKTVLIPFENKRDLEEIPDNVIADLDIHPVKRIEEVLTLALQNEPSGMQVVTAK
GLD-1 TGE inh – GLD-1-TGE RNA interaction inhibition (C. elegans); Q17339; purified GLD-1 + fluorescein TGE RNA, fluorescence polarization; inhibition, % at 5.96 µM; 0.44% of 320,000 active;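 active means percent inhibition above a per-plate cutoff, the plate mean of test compounds plus 3 SD, cut at about 30% in these data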;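 further: 0% = DMSO wells with GLD-1 and probe and 100% = wells lacking GLD-1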
Bcl-xL conf – Bcl-xL (human) inhibition, MCL1 counter-screen confirmation; shares compounds with MCL1-BIM inh; GST-Bcl-xL / FITC-Bim BH3 peptide FP binding; inhibition, % at 10.9 µM; 54% of 1,700 active; AID 2166;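 active means inhibition above a cutoff equal to the mean inhibition of all tested compounds plus 3 SD, cut at about 30% in these data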;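 further: 0% = DMSO wells and 100% = unlabeled Bim BH3 control peptide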
MCL1 inh confirm – confirmation of human MCL1 and BIM-BH3 interaction inhibitors; inhibition, % at 10.9 µM; shares compounds with MCL1-BIM inh; GST-MCL1 / FITC-Bim-BH3 fluorescence polarization; 61% of 1,700 active;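 active means inhibition above the average of all tested compounds plus 3 SD, cut at about 40% in these data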;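 further: 0% = DMSO wells and 100% = unlabeled Bim-BH3 control peptide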
The depositor's hits bear a star; ? = inconclusive; / = no result shown; + = active, no number.

SMILES	MCL1-BIM inh	MEX-5 binding	Bcl-xL primary	E coli Lon inh	GLD-1 TGE inh	Bcl-xL conf	MCL1 inh confirm
CC1CCCN(CC(O)COc2ccc(S(=O)(=O)N3CCCC3)cc2[N+](=O)[O-])C1 (stereo unspecified)	54.2*	/	6.9	-11.7	-0.6	5.9	3.1
O=C(Cc1ccc(S(=O)(=O)N2CCOCC2)s1)Nc1nc2c(s1)CCCC2	101.7*	-2.3	80.0*	-1.4	65.8*	31.5*	52.1*
COC(=O)c1ccccc1NC(=O)CCCCCn1nnc2ccccc2c1=O	4.7	3.7	5.3	-8.6	-5.3	/	/
COc1ccc(C(=O)Nc2ccc(S(=O)(=O)Nc3nccc(C)n3)cc2)cc1	10.4	0.2	10.9	-6.9	-3.5	/	/
COC(=O)CCCC1=CC2=C(c3ccccc3)C(=O)C(C)(OC(=O)C3CCCC3)C(=O)C2=CN1Cc1ccco1 (stereo unspecified)	10.1	-4.8	14.0	-2.1	10.5	/	/
COc1ccccc1C(=O)N1CCN(Cc2cccnc2)CC1	-7.8	1.5	-1.4	-0.4	1.9	/	/
CC1C2C(C)N(C)C(=O)N(C)C2N(C)C(=O)N1C (stereo unspecified)	85.4*	-39.7*	80.8*	7.5	41.4*	73.7*	89.8*
COc1cc2cc(C)c(SCC(=O)N3CCOCC3)nc2cc1OC	56.1*	2.0	52.5*	-3.5	32.9*	9.8	15.9
Clc1ccc(CN(Cc2ccc(Cl)cc2)c2nn[nH]n2)cc1	4.7	0.2	5.5	-3.5	2.0	/	/
CC(NC1=CC(=O)c2cccnc2C1=O)C(O)c1ccccc1 (stereo unspecified)	/	/	/	-5.0	/	/	/
CCOC(=O)c1cc2n(c1/N=C/N(C)C)-c1ccccc1C2=O	+	?	191.5*	7.3	169.5*	185.5*	+
CCCCCOc1ccc(C2NC(=O)NC2=O)cc1 (stereo unspecified)	-0.1	3.6	-1.8	-1.2	4.8	/	/
COC1CCN(Cc2c(C(=O)N3CCN(C4CCCCC4)CC3)nc3ccccn23)CC1	49.4*	-4.0	43.3*	8.1	24.5	15.9	14.6
COc1ccccc1CNC(=O)/C=C/c1ccc(Br)o1	41.6*	2.0	2.4	6.1	2.2	1.0	14.6
CCCNC(=O)c1c(N)n(-c2ccc3c(c2)OCO3)c2nc3ccccc3nc12	4.9	-1.5	8.7	9.6	10.3	/	/
Cc1ccn2cc(-c3ccc(O)c(O)c3)nc2c1	55.9*	-46.2*	24.9	-3.6	2.3	58.3*	58.5*
COCCCNC(=O)c1ccc2c3c(onc13)-c1ccccc1C2=O	+	-78.9*	+	2.4	196.8*	+	+
COc1ccc(NC(=O)c2cc(C3CCCCN3C(=O)c3ccc(NC(C)=O)cc3)on2)c(C)c1 (stereo unspecified)	/	/	/	-9.3	/	/	/
CSc1nnc(N2C(=O)C(O)=C(C(=O)c3ccco3)C2c2ccc(F)cc2)s1 (stereo unspecified)	70.9*	-22.4	79.7*	-3.6	83.5*	43.1*	55.5*
CN(c1ncc(C(F)(F)F)cc1Cl)N1C(=O)c2cccc(N)c2C1=O	62.0*	-0.6	58.7*	2.9	84.2*	47.4*	65.6*
COc1ccccc1Cn1c(C)c(C(=O)NCCC#N)sc1=O	/	/	/	-5.5	/	/	/
CC(C)NC(=O)CN1C(=O)c2ccccc2S1(=O)=O	+	0.4	5.5	2.1	5.7	6.4	-3.1
COc1ccc(/C=C(\C#N)C(=O)NCCc2ccccc2)cc1OCc1ccccc1	7.1	0.1	1.4	-10.0	1.7	/	/
Cc1cc(C(=O)Nc2ccc(Cl)cc2)n(-c2ccccc2)n1	6.5	1.5	3.5	3.0	-4.0	/	/
Cc1oc2c(cc(NS(=O)(=O)c3ccc(C(C)C)cc3)c3ccccc32)c1C(=O)O	75.0*	-21.7	69.4*	-1.8	32.3*	109.5*	137.5*
SMILES	MCL1-BIM inh	MEX-5 binding	Bcl-xL primary	E coli Lon inh	GLD-1 TGE inh	Bcl-xL conf	MCL1 inh confirm
O=C(O)C(S)C(S)C(=O)O (stereo unspecified)	84.0*	-20.6	27.8	-6.8	8.7	37.8*	85.8*
CCCCN1Cc2c(nc3cc(-c4ccco4)[nH]n3c2=O)C1=O	66.4*	-4.2	28.6	-4.6	-11.1	36.7*	50.5*
COc1cccc(-c2cc3nc(NCc4ccccc4F)n(C)c(=O)c3s2)c1	/	/	/	-3.8	/	/	/
CN(C)C(=O)N1CCN(C(=O)N2CCOCC2)CC1	139.4*	0.9	158.1*	-7.4	100.8*	3.3	7.0
Nc1c(NCc2ccccc2F)c(=O)[nH]c(=O)n1Cc1ccccc1	97.2*	-8.5	86.5*	2.5	93.1*	23.0	29.3
COc1ccccc1NC(=O)c1ccc2c(O)c(S(=O)(=O)c3ccccc3)c(=O)[nH]c2c1	6.4	-2.3	14.0	-7.8	-2.2	/	/
COc1cccc(-n2c(SCc3cc(=O)oc4cc(O)c(O)cc34)nc3ccccc3c2=O)c1	51.2*	-0.4	13.4	-4.3	8.7	20.6	63.3*
Brc1ccc(C2=Nc3cccc4cccc(c34)N2)o1	41.3*	-0.5	19.5	-6.9	-0.1	7.8	14.3
COc1ccc(NS(=O)(=O)c2ccc3c(c2)[C@H]2C=CC[C@H]2[C@@H](c2ccc(C(=O)O)cc2)N3)cc1	54.3*	-61.2*	27.5	11.8	8.7	10.9	26.5
O=C1/C(=C2\C(=O)N(Cc3ccc(F)cc3)c3ccccc32)SC(=S)N1CCS(=O)(=O)O	42.6*	-10.3	20.9	-3.6	-4.2	23.4	39.0
CCOC(=O)c1sc2ncn(CC(=O)Nc3cc(C)on3)c(=O)c2c1C	-3.2	/	-1.2	-10.5	-11.8	/	/
O=C(O)CN1C(=O)/C(=C\C(Br)=C\c2ccccc2)SC1=S	43.4*	-4.8	25.4	-35.8	-0.5	32.7*	46.5*
Cc1ccc([N+](=O)[O-])cc1-c1ccc(/C=C(\C#N)c2[nH]nc(N)c2C#N)o1	48.6*	/	8.6	-10.5	6.8	53.7*	83.6*
COc1cccc(N(CC(=O)NCCSc2ccccn2)S(=O)(=O)c2ccccc2)c1	6.1	-1.8	-3.4	-4.7	2.9	/	/
NC(=O)c1c(NC(=O)C2CCCO2)sc2c1CCCCC2 (stereo unspecified)	42.6*	-8.7	33.0*	-3.3	17.6	19.3	28.5
COC(=O)[C@@]1(Sc2ccc(C)cc2)CC(=O)N(c2ccccc2)[C@@H]1c1ccccc1	/	/	/	5.9	/	/	/
O=c1[nH]c(Nc2ccccn2)cc2ccccc12	7.6	-9.2	11.9	-9.8	8.1	/	/
